# Laboratory results as given in PubChem BioAssay (NCI).
# Compounds without any hit were thinned out: in the full panel of roughly 79,000, 15% have a hit. Unmarked numbers belong to inactive results. Active and inactive are the calls of the source. Cut-off read from the data, not from the text of the source: active = growth inhibition above about 70%; inactive = the rest.
# Test: NCI Yeast Anticancer Drug Screen. Data for the rad18 strain (AID 177)
# Settings: S. cerevisiae rad18 mutant growth inhibition, stronger effect = higher value
# Procedure: Growth inhibition of yeast strains with defined genetic alterations is measured as a screen for potential anti-cancer activity. Selected strains with alterations in DNA damage repair or cell cycle control were exposed to compounds and growth inhibition was measured relative to vehicle treated controls. The strain used in this assay is rad18
Compound,growth inhibition (at 1.2 µM),growth inhibition (at 3.7 µM),growth inhibition (at 11.0 µM),growth inhibition (at 33.0 µM),growth inhibition (at 100.0 µM)
O=[N+]([O-])CC(SCc1ccccc1)c1ccc2c(c1)OCO2 (stereo not given),7%,23%,79% (active),98% (active),98% (active)
COC(=O)CCNc1c2ccccc2nc2cccc([N+](=O)[O-])c12,97% (active),97% (active),95% (active),97% (active),97% (active)
O=C1C=CC(=O)c2c(O)c(Nc3ccc(OC(F)(F)F)cc3)c(Cl)c(O)c21,-2%,-2%,4%,45%,92% (active)
COc1ccc(N=C2C(=O)Nc3ccc(Br)cc32)cc1,-25%,-36%,-39%,-30%,-28%
CC(C)=CC(=O)O[C@@H]1CC(C)(C)CC2C3=CCC4[C@]56CC[C@](O)(OC5)C(C)(C)C6CC[C@@]4(C)C3(C)CC[C@]21C(=O)O (stereo not given in full),9%,42%,36%,95% (active),94% (active)
NC(=O)NN=C(CS)CS,-1%,6%,19%,61%,95% (active)
CC(=O)Cc1ccc[cH-]1.[Fe+2].c1cc[cH-]c1,6%,17%,29%,10%,35%
Cc1ccc(NC(=O)/C(Cl)=C(\Cl)C(=O)O)cc1C,0%,3%,24%,99% (active),99% (active)
